# Laboratory results reported in PubChem BioAssay (NCATS).
# Results filed as inconclusive are left out. This is one part of the list. A call without a number means that no potency is given here. The source made the active and inactive calls. The call rests on the fitted dose curve; in most records, active means well fitted curve in the direction sought with a large enough effect; inconclusive means small, poorly fitted or top-dose-only effect, or another doubt; inactive means no such curve, though single readings can be large; an effect the other way counts as inactive or inconclusive.
# How the values were obtained:
# [1] = biological target: Tyrosine-protein kinase Yes (Homo sapiens) (UniProt P07947); test: qHTS for small molecule inhibitors of Yes1 kinase: Primary Screen (AID 686947); settings: Yes1 kinase biochemical qHTS inhibition; series mostly up to 76.9 µM; further: nearly all actives have a fitted effect of over 60% in size; further: potency means the concentration at half of the fitted maximal effect
# Chain of Tyrosine-protein kinase Yes (Homo sapiens) (P07947 whole entry, looked up): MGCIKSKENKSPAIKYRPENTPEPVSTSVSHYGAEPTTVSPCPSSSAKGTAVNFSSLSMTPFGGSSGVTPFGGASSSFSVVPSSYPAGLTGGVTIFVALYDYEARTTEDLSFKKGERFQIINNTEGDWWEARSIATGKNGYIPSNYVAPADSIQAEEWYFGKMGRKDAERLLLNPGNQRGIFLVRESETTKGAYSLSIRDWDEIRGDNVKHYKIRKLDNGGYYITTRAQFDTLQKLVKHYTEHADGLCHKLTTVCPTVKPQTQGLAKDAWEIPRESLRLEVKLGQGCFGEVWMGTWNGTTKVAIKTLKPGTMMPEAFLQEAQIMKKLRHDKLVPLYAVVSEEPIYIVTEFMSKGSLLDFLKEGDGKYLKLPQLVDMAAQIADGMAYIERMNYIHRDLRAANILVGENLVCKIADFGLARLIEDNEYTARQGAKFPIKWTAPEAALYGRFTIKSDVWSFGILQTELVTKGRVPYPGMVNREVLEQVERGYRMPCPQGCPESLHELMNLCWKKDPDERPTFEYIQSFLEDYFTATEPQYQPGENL
# Outline: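 Yes1 (4 nM) preincubated 20 min with compound, then 60 min room-temperature reaction with 0.1 mM ATP and 0.3 mg/mL poly(E4Y) in pH 7.5 Tris, 10 mM MgCl2. ADP measured by ADP-Glo luminescence, normalised to enzyme/no-enzyme controls.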
# [2] = qHTS for small molecule inhibitors of Yes1 kinase: Counter Assay (AID 686950); settings: series mostly up to 76.9 µM;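 further: no kinase present so only ADP-Glo detection of a fixed ADP amount is tested; luminescence from ADP-Glo reporting ADP in a fixed ATP and ADP mixture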
# Outline: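 Luminescence read-out from ADP-Glo quantifies a fixed ADP amount (0.02 mM ADP with 0.08 mM ATP) after 60 min at room temperature; signal is normalized between DMSO wells with ATP/ADP and with 0.1 mM ATP alone.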
# [3] = biological target: DNA polymerase kappa (Homo sapiens) (UniProt Q9UBT6); test: qHTS for Inhibitors of Polymerase Kappa: Confirmatory Assay for Cherry-picked Compounds (AID 720501); settings: purified Pol-kappa, fluorescent strand-displacement substrate; further: potency means the concentration at half of the fitted maximal effect
# Chain of DNA polymerase kappa (Homo sapiens) (Q9UBT6 whole entry, looked up): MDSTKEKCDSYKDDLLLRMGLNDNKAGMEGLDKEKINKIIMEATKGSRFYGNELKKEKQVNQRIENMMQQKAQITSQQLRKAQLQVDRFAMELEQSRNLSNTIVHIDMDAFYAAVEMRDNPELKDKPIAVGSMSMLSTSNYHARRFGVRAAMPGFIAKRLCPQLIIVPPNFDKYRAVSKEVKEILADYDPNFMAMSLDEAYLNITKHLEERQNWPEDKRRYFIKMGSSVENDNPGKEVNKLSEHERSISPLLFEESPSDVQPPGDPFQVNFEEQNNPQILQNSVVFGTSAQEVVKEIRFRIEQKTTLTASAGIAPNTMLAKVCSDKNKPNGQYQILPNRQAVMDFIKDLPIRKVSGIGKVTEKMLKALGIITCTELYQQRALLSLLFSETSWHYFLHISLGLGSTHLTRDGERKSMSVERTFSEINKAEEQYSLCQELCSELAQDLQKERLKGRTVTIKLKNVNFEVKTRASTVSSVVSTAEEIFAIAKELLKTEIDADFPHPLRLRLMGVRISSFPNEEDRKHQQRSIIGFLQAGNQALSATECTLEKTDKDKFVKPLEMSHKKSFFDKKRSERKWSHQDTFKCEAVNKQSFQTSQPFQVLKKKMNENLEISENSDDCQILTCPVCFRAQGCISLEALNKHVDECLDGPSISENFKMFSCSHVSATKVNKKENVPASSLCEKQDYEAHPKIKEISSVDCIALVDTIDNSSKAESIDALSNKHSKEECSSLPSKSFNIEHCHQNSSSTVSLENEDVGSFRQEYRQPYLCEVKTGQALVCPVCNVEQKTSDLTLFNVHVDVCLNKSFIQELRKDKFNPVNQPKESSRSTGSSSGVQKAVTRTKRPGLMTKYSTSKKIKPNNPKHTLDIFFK
# Outline: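 Strand-displacement fluorescence read-out: TAMRA reporter released from a BHQ-2-quenched template, measured at 525/598 nm over a 10 min kinetic window. Substrate was 50 nM final; enzyme was 10 nM Pol-kappa, preincubated 15 min at room temperature with compound.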
# [4] = biological target: DNA polymerase iota (Homo sapiens) (UniProt Q9UNA4); test: qHTS for Inhibitors of Polymerase Iota: Confirmatory Assay for Cherry-picked Compounds (AID 720496); settings: Pol iota primer extension, TAMRA/BHQ fluorescence; further: potency means the concentration at half of the fitted maximal effect
# Chain of DNA polymerase iota (Homo sapiens) (Q9UNA4 whole entry, looked up): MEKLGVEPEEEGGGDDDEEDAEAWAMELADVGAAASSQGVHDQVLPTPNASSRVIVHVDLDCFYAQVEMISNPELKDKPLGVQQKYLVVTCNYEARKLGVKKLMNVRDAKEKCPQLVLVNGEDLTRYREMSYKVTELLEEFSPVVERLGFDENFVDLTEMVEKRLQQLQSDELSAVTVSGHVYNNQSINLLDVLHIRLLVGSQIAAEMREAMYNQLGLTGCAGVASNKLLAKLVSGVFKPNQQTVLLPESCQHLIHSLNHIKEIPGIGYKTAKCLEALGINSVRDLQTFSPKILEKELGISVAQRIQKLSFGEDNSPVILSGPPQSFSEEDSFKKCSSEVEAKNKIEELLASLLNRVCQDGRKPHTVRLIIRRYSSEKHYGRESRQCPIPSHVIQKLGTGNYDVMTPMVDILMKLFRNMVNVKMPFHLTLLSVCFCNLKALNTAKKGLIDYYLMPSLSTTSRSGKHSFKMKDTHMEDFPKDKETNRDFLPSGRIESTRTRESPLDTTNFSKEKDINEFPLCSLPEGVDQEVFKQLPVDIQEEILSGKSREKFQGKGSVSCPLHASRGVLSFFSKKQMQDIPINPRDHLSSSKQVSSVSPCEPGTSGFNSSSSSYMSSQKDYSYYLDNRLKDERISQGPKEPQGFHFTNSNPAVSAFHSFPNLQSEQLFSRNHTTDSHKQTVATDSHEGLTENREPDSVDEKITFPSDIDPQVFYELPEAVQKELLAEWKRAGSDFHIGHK
# Outline: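 Recombinant human Pol iota (10 nM) was preincubated with compound for 15 min at room temperature, then 50 nM final primer/template substrate was added; the substrate carried a TAMRA-labeled reporter strand and a BHQ-2-quenched template. Fluorescence was read at 0 and 10 min.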
# [5] = biological target: DNA polymerase eta (Homo sapiens) (UniProt Q9Y253); test: qHTS for Inhibitors of Polymerase Eta: Confirmatory Assay for Cherry-picked Compounds (AID 720502); settings: Pol eta primer extension, TAMRA/BHQ fluorescence, 10 min; further: potency means the concentration at half of the fitted maximal effect
# Chain of DNA polymerase eta (Homo sapiens) (Q9Y253 whole entry, looked up): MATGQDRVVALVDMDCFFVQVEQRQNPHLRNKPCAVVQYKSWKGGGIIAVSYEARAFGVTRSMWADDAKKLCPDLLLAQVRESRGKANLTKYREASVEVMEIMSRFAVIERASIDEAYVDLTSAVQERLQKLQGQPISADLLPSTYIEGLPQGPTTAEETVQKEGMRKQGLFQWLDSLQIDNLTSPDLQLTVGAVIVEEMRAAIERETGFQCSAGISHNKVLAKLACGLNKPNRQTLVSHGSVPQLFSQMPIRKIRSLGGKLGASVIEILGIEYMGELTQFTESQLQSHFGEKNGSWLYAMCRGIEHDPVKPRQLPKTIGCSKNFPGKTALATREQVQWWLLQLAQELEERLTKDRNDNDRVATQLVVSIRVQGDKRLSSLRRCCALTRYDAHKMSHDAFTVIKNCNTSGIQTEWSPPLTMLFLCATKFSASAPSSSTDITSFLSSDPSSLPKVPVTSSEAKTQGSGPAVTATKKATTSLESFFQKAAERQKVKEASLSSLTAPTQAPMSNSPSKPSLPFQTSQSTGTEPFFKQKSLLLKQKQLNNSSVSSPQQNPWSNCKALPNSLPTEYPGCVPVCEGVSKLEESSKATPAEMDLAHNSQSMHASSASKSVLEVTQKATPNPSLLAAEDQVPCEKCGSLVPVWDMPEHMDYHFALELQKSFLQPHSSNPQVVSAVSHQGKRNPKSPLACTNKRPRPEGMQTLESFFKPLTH
# Outline: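 Readout: TAMRA dequenching, ex 525/em 598 nm, read at 0 and 10 min. Enzyme: 10 nM human Pol eta, preincubated with compound 15 min RT. Substrate: 50 nM final annealed primer/reporter/template duplex.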
structure (smiles),measurement,setting,value
COC(=O)Nc1nc2ccc(Sc3ccc(NC(=O)Nc4cc(C(F)(F)F)ccc4F)cc3)cc2[nH]1,Potency,[1],inactive
same,outcome,[2],inactive
CC(C)c1ccc2c(N=Nc3ccc(S(N)(=O)=O)cc3)c(O)[nH]c2c1,Potency,[1],inactive
same,outcome,[2],inactive
COC(=O)Nc1nc2ccc(Oc3cccc(NC(=O)Nc4cc(C(F)(F)F)ccc4F)c3)cc2[nH]1,Potency,[1],11.6 µM (active)
same,outcome,[2],inactive
CCn1c(-c2nonc2N)nc2c(C#CC(C)(C)O)ncc(OC3CCNCC3)c21,Potency,[1],26 µM (active)
same,outcome,[2],inactive
COC(=O)c1ccc2c(c1)/C(=C/c1cc(Br)c(O)c(Br)c1)C(=O)N2,Potency,[1],0.733 µM (active)
same,outcome,[2],inactive
NCc1ccc(-n2c(-c3nonc3N)nc3cnccc32)cc1,Potency,[1],inactive
same,outcome,[2],inactive
O=C(Nc1n[nH]c2nc(-c3ccco3)ccc12)C1CC1,Potency,[1],2.32 µM (active)
same,outcome,[2],inactive
Fc1ccc(-c2nn3ccccc3c2-c2ccncc2)cc1,Potency,[1],23.2 µM (active)
same,outcome,[2],inactive
CS(=O)(=O)CCNCc1ccc(-c2ccc3ncnc(Nc4ccc(OCc5ccccc5)cc4)c3c2)o1,Potency,[1],0.463 µM (active)
same,outcome,[2],inactive
COc1cc(N2CCN(C(C)C)CC2)ccc1Nc1nc(Nc2ccc(F)cc2C(=O)NCC(O)CO)c2cc[nH]c2n1 (stereo unspecified),Potency,[1],inactive
same,outcome,[2],inactive
CN(C)CCNC(=O)c1ccc(Cl)c2cc3ccccc3nc12,Potency,[3],21.2 µM (active)
Cc1ccc(C(=O)O)cc1-c1ccc(/C=C2\SC(=O)N(CC(=O)Nc3ccc4c(c3)OCO4)C2=O)o1,Potency,[4],7.52 µM (active)
same,Potency,[5],19 µM (active)
CCOc1cccc2c1N[C@@H](c1ccc(C(=O)O)cc1)[C@H]1CC=C[C@@H]21,Potency,[4],33.6 µM (active)
same,Potency,[3],2.38 µM (active)
same,Potency,[5],7.57 µM (active)
